This is an account of results in PubChem BioAssay (Tox21).

Molecules are shown by their SMILES. Results filed as inconclusive are left out. Calls of active or inactive are those of the source. The call rests on the fitted dose curve; in most records, active means well fitted cell-killing curve with a large enough effect in the repeat runs; inconclusive means weak or mixed curves, or effect the other way; inactive means flat fitted curve, though single readings scatter.

A short description of this assay: qHTS assay to identify small molecule agonists of the constitutive androstane receptor (CAR) signaling pathway - cell viability counter screen (AID 1224836). Further: nearly all actives have a fitted effect of over 45% in size. The settings on record: HepG2-CYP2B6-hCAR viability, CellTiter-Fluor, 23 h, PK11195 added to every well; series mostly up to 92.4 µM. The source says: U.S. Tox21 Program National Center for Advancing Translational Sciences [NCATS] NIH Chemical Genomics Center [NCGC] U.S. Environmental Protection Agency [EPA] National Institutes of Environmental Health Sciences [NIEHS] National Toxicology Program [NTP] U.S. Food and Drug Administration [FDA] Tox21 Assay Overview: The constitutive androstane receptor (CAR) is a nuclear receptor which regulates multiple drug metabolizing enzymes (DMEs) and transporters. Activating CAR will generally increase the transcription and subsequent translation of CYP2B6 and CYP3A4. These two DMEs represent about 50% of the drug metabolizing potential in the body. […] Recently, there have also been studies performed indicating CARs role in energy metabolism and cancer therapy. Therefore, inducing CARs activity could have a potential effect on diabetes and cancer. Identifying environmental toxins and compounds which modulate CAR, through the use of the Tox21 10K compound collection, will be an important step in determining the toxicity and potential therapeutic effects these factors will have on the human body. To differentiate true CAR agonists from cytotoxic substances, the assay is multiplexed with a cell viability assay.
Tox21 Assay Protocol Summary: A double-stable (hCAR and CYP2B6-2.2kb) transfected cell line, derived from human hepatoma (HepG2) cells, was utilized for the duration of the quantitative high-throughput screens. The HepG2-CYP2B6-hCAR cells were dispensed at 2500 cells/4 uL/well in 1536-well white solid bottom plates using a Multidrop Combi. After the assay plates were incubated at 37 C/5% CO2 for 4 hrs, 23 nL of compounds at 15 concentrations (from 5-48 columns) or positive control (from 1 to 4 columns) were transferred to the assay plates using a Pintool station. One uL of PK11195 (final concentration = 0.75 uM) was added, using a Flying Reagent Dispenser, inside each well. After a 23 hr incubation period at 37 C/5% CO2, 1 uL of CellTiter-Fluor reagent was added into each well of the assay plates using a Flying Reagent Dispenser. The fluorescence intensity in the plates was then measured using a ViewLux plate reader.
For orientation: Quantitative high-throughput screening tests each substance at several concentrations.
Consider `C/C(Cl)=C/CCl`, for which the compound was classed as inactive. Turning to `Cc1cc(C)c(N)c(Cl)c1`, the compound was classed as inactive. On to `CCN(CC)CC`, for which the outcome was inactive. Take `COc1cc(OC)cc(OC)c1`: the compound was called inactive. In the case of `O=C1CC2(CCCC2)CC(=O)N1CCNCC1COc2ccccc2O1` (stereo not given), the call was inactive.

With `N#CC1(N)CCCCC1`, the compound was called inactive. For `C=CCn1cc[n+](C)c1` the value was “inactive”. For `CNC(=O)c1c(I)c(NC(C)=O)c(I)c(C(=O)O)c1I` the value was “inactive”. For `CC/C=C\CCOC(=O)c1ccccc1` the value was “inactive”; for `CC(C)(C)NCC(O)COc1cccc2c1CCC(=O)N2` (stereo not given), “inactive”; for `CC(C)OC(=O)C(C(=O)OC(C)C)=C1SC=CS1`, “inactive”. Turning to `CNC(C)=O`, the outcome was inactive.

As to `CC(=O)SCC(CC(=O)c1ccc(C)cc1)C(=O)O` (stereo not given), the compound was classed as inactive. For the compound `CCOC(=O)CC`, the result was inactive.

In the case of `CC(C)(C)c1ccc(N)cc1`, the call was inactive.

For `COC(=O)C(c1ccccc1Cl)N1CCc2sccc2C1` (stereo not given), the result was inactive. For the compound `COC(=O)c1ccccc1Cl`, the outcome was inactive.

Consider `CN1C(CCl)Nc2cc(Cl)c(S(N)(=O)=O)cc2S1(=O)=O` (stereo not given), for which the result was inactive. Take `CCCCc1ccc(Cl)cc1`: the result was inactive. On to `CCCC(=O)OC`, for which the compound was classed as inactive. Regarding `Nc1cc(S(=O)(=O)O)ccc1O`, the compound was classed as inactive. As to `CCC(=O)OCCOc1ccccc1`, the compound was called inactive. In the case of `CCCCCCCCS(=O)(=O)O`, the call was inactive. `Cc1ccccc1OCC(=O)O`: the compound was classed as inactive. Regarding `Cc1cccc(N)n1`, the call was inactive. For `O=C1CCCc2c(O)cccc21`, the compound was called inactive. Take `CC(C)(C)OC=O`: the outcome was inactive.

Consider `C/C=C(\C)C=O`, for which the compound was classed as inactive. As to `O=C(O)P(=O)(O)O`, the compound was called inactive.

Regarding `CCCC[O][Al]([O]CCCC)[O]CCCC`, the compound was classed as inactive. Take `COc1cc(C(=O)NC2CCCNC2)cc(OC)c1OC` (stereo not given): the call was inactive. The value for `CCCCC(CC)COC(=O)CC#N` (stereo not given) was “inactive”; that for `CCCCCCCCCCCC(C)=O` was “inactive”; that for `CC(=O)Oc1ccc(C(C)=O)cc1` was “inactive”. Regarding `Cc1nnc(C(=O)NC(C)(C)c2nc(C(=O)NCc3ccc(F)cc3)c(O)c(=O)n2C)o1`, the outcome was inactive. Regarding `N=C(N)S(=O)O`, the outcome was inactive. In the case of `O=C(O)/C=C(\CC(=O)O)C(=O)O`, the result was inactive.

`C=CC(C)(CCC=C(C)C)OC(=O)C(C)C` (stereo not given): the result was inactive.

On to `N=C(N)N`, for which the call was inactive. For `COC(=O)N/N=C/c1c[n+]([O-])c2ccccc2[n+]1[O-]` the value was “inactive”.
